For 31 molecules, GFP signal change (wild-type ribosome), OD600 change and RFP signal change results are on record in PubChem BioAssay AID720706 (Broad Institute, 2013).

The campaign covered roughly 350,000 compounds. About 5,500 (1.6%) were called active.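 The calls were made as follows: active = significant combined selectivity score with lowered wild-type GFP, culture density cut under 30%, mutant RFP and density less affected; inactive = any of these conditions unmet.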 The full list was thinned out, with actives kept by preference.

The nature of the assay: GFP drop in mixed WT/humanized-ribosome E. coli culture – GFP/RFP fluorescence, OD600, single point, bacterial rRNA inhibitor project, primary screen (AID 720706). Conditions: E. coli WT GFP vs humanized-ribosome RFP mutants, 24 h; GFP signal change (wild-type ribosome): stronger effect = lower value, DMSO median 0, no signal -100; OD600 change: measured here: OD600 growth, DMSO median 0, no signal -100; RFP signal change: measured here: RFP humanized mutant strains, DMSO median 0, no signal -100, concentration not given here.
Regarding `C[C@H]1CCCCO[C@@H](CN(C)S(=O)(=O)c2ccc(Cl)cc2)[C@@H](C)CN([C@@H](C)CO)C(=O)c2cc(NS(=O)(=O)c3cn(C)cn3)ccc2O1`, the GFP signal change (wild-type ribosome) was -1.49% (inactive), the OD600 change is -13.7% and the RFP signal change was 2.11%.

Regarding `COc1ccc(C2=CN(Cc3ccccc3)C(c3ccc(OC)cc3)CC2=O)cc1` (stereo not drawn), the GFP signal change (wild-type ribosome) was -23.8% (inactive), the OD600 change amounted to -12.9% and the RFP signal change amounted to 3.14%.

As for `COc1ccccc1NC(=O)N1CC(=O)N2[C@@H](CO)[C@H](c3ccc(C#CC4CC4)cc3)[C@@H]2C1`, the GFP signal change (wild-type ribosome) is -2.35% (inactive), the OD600 change is -11.8% and the RFP signal change came out at 0.376%.

As to `CCC(C)CN1C(=O)CN(S(C)(=O)=O)CC1(C)C(=O)Nc1ccc2c(c1)OCCO2` (stereo not drawn), the GFP signal change (wild-type ribosome) was 11.4% (inactive), the OD600 change was 6.25% and the RFP signal change stood at 0.462%.

As for `O=C(COc1ccc(Cl)cc1)NC(=S)Nc1ccccc1N1CCOCC1`, the GFP signal change (wild-type ribosome) was -9.68% (inactive), the OD600 change was -9.44% and the RFP signal change is -2.65%.

On to `COc1ccc2c3c([nH]c2c1)[C@H](CO)N(CC1CC1)CC31CN(C(=O)Nc2cccc(F)c2)C1`, for which the GFP signal change (wild-type ribosome) was -4% (inactive), the OD600 change is -2.33% and the RFP signal change turned out to be 0.442%.

For `COc1ccc(-n2cnnc2SCC(=O)Nc2cccc(S(N)(=O)=O)c2)cc1`, the GFP signal change (wild-type ribosome) is 5.58% (inactive), the OD600 change was 7.26% and the RFP signal change amounted to -1.5%.

Take `O=C(C[n+]1cc(-c2ccc(Cl)c(Cl)c2)n2c1CCC2)c1cccs1`: the GFP signal change (wild-type ribosome) is -50.7% (active), the OD600 change was -21.5% and the RFP signal change was found to be -14.4%.

`C[C@@H]1CN([C@@H](C)CO)S(=O)(=O)c2ccc(C#Cc3ccc(F)cc3)cc2O[C@@H]1CN(C)CC1CC1`: the GFP signal change (wild-type ribosome) was 3.12% (inactive), the OD600 change worked out at -6.33% and the RFP signal change is 12.1%.

`COc1ccc(NC(=O)Nc2ccc3c(c2)C(=O)N([C@H](C)CO)C[C@H](C)[C@@H](CN(C)Cc2ccccc2)OCCCC[C@H](C)O3)cc1`: the GFP signal change (wild-type ribosome) is 2.43% (inactive), the OD600 change was -11% and the RFP signal change is 1.05%.

Consider `CCCNC(=O)c1cc2c(c(-c3cccc(-c4ccc(C#N)cc4)c3)n1)[C@@H](CCO)N(C(=O)CC)C2`, for which the GFP signal change (wild-type ribosome) is -28.9% (active), the OD600 change is -16.6% and the RFP signal change was 9.41%.

Consider `COCC(=O)N1CCCCN2[C@H](C1)[C@@H](c1ccc(-c3ccccc3)cc1)[C@@H]2CO`, for which the GFP signal change (wild-type ribosome) was 2.96% (inactive), the OD600 change was determined as -5.68% and the RFP signal change turned out to be 0.005%.

Take `Cc1noc(C)c1NC(=O)N(C)C[C@@H]1Oc2ccc(NC(=O)CCN3CCOCC3)cc2CC(=O)N([C@H](C)CO)C[C@@H]1C`: the GFP signal change (wild-type ribosome) is -0.675% (inactive), the OD600 change was 4.65% and the RFP signal change was -1.87%.

For the molecule `CCOC(=O)N1CCN(C(=O)c2ccccc2N(Cc2ccccc2)S(=O)(=O)c2ccc(OC)cc2)CC1`, the GFP signal change (wild-type ribosome) is -25.8% (active), the OD600 change is -20.1% and the RFP signal change was 0.913%.

Turning to `COc1ccc(-c2nn(-c3ccccc3)cc2/C=C\C(=O)N2CCOCC2)cc1[N+](=O)[O-]`, the GFP signal change (wild-type ribosome) was -3.42% (inactive), the OD600 change turned out to be 3.96% and the RFP signal change came to -1.95%.

On to `Cc1cccc(NS(=O)(=O)c2ccc(C)c(C(=O)NCC(c3ccccc3)N(C)C)c2)c1` (stereo not drawn), for which the GFP signal change (wild-type ribosome) was 4.21% (inactive), the OD600 change was 4.97% and the RFP signal change amounted to 2.06%.

Consider `CC12CCC(=O)C=C1CCC1C2C(O)CC2(C)C1CCC2(O)C(O)CO` (stereo not drawn), for which the GFP signal change (wild-type ribosome) was 8.19% (inactive), the OD600 change turned out to be 4.56% and the RFP signal change was determined as 4.01%.

`Cc1noc(C)c1COc1ccc(C(=O)NCCOc2ccccc2)cc1`: the GFP signal change (wild-type ribosome) was -5.24% (inactive), the OD600 change was -2.29% and the RFP signal change amounted to -0.784%.

For `COc1cccc(CCNC(=O)c2cccc(NC(=O)C3=C(C)OCCS3)c2)c1`, the GFP signal change (wild-type ribosome) was -25.3% (inactive), the OD600 change was determined as -16.5% and the RFP signal change is -2.22%.

Turning to `Cc1ccc(S(=O)(=O)N2CC(O)C[C@H]2C(=O)OCC(=O)Nc2ccc(N3CCOCC3)cc2)cc1C` (stereo partly drawn), the GFP signal change (wild-type ribosome) was 4.3% (inactive), the OD600 change was determined as 7.03% and the RFP signal change was 2.94%.

Take `Cc1ccc(-c2csc(NC(=O)C3=COCCO3)n2)cc1C`: the GFP signal change (wild-type ribosome) is -32% (inactive), the OD600 change was -55.4% and the RFP signal change is 17.9%.

In the case of `C=CCn1c(-c2sc(-c3ccccc3)nc2C)n[nH]c1=S`, the GFP signal change (wild-type ribosome) was -24.3% (active), the OD600 change amounted to -5.31% and the RFP signal change is 7.62%.

Turning to `CCCNC(=O)N1CC2(C1)CN(Cc1cccc(F)c1)[C@@H](CO)c1[nH]c3cc(OC)ccc3c12`, the GFP signal change (wild-type ribosome) was 0.104% (inactive), the OD600 change was 3.77% and the RFP signal change came to 0.338%.

For the molecule `Cc1cccc(OCCC(=O)Nc2ccccc2C(N)=O)c1`, the GFP signal change (wild-type ribosome) was -0.179% (inactive), the OD600 change was -10.5% and the RFP signal change was 0.55%.

Regarding `CCN(CC)CCN(C(=O)c1ccc2c(c1)CCCC2)c1nc2c(OC)cccc2s1`, the GFP signal change (wild-type ribosome) was -52.2% (inactive), the OD600 change is -75.4% and the RFP signal change worked out at -16.6%.

`Cc1ccccc1S(=O)(=O)N1CC(=O)N2[C@H](CO)[C@H](c3ccc(C#CCN(C)C)cc3)[C@H]2C1`: the GFP signal change (wild-type ribosome) is 4.6% (inactive), the OD600 change was 9.79% and the RFP signal change was 0.298%.

Take `C[C@H]1CN([C@@H](C)CO)C(=O)CCCn2nncc2CO[C@H]1CN(C)Cc1ccc2c(c1)OCO2`: the GFP signal change (wild-type ribosome) is -1.02% (inactive), the OD600 change was 5.54% and the RFP signal change was 0.27%.

In the case of `CCc1cc2cc(OC)ccc2nc1SCC(=O)Nc1cc(OC)c(OC)cc1C(=O)O`, the GFP signal change (wild-type ribosome) was -19.8% (active), the OD600 change was -8.13% and the RFP signal change was -0.961%.

Consider `CC(=O)N1C[C@@H]2C(c3ccccc3)[C@@H](C1)N2C(=O)NC(C)C` (stereo partly drawn), for which the GFP signal change (wild-type ribosome) is 1.98% (inactive), the OD600 change was determined as 3.76% and the RFP signal change was -1.21%.

As to `CCC(=O)Nc1ccc2c(c1)nc(CCN1CCN(c3ccccn3)CC1)n2C`, the GFP signal change (wild-type ribosome) is 4.56% (inactive), the OD600 change was 7.29% and the RFP signal change was 1.64%.

Turning to `CNC[C@H]1Oc2ccc(NC(=O)NC(C)C)cc2C(=O)N(C)C[C@@H]1C`, the GFP signal change (wild-type ribosome) is 4.42% (inactive), the OD600 change was 7.25% and the RFP signal change was 0.095%.
